Inhibition data for 92 molecules are collected here from PubChem BioAssay AID1852 (Sanford-Burnham Center for Chemical Genomics, 2009).

The campaign covered roughly 2,500 compounds. About 1,100 (44%) were called active. The set was probably picked from earlier hits. Some of the results follow. Unmarked numbers belong to inactive results.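 The calls were made as follows: active = inhibition above 50% at 4 µM in the single-point screen; inactive = inhibition of 50% or less.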

In general, inhibition refers to the drop in the measured response relative to a control, in per cent.

A short description of this experiment: TNF-a-driven NF-kB reporter inhibitors, primary screen, selectivity assay for NOD1/NOD2 signaling inhibitor project, cell-based, HEK293T NF-kB-Luc, luminescence (AID 1852). Conditions: TNF-a induced, 14 h, at 4 µM, stronger effect = higher value.
On to `CCN1/C(=C/c2cc[n+](C)cc2)C=Cc2cc(C)ccc21`, for which the inhibition was 66% (active).
Regarding `O=C(Nc1ccc(Cc2ccncc2)cc1)c1ccc(S(=O)(=O)N2CCCC2)cc1`, the inhibition is 50.3% (active).
The value for `Cc1cccc(C(=O)Nc2sc3c(c2C(=O)O)CCCC3)c1` was -8.5%.
In the case of `COc1cc(CNc2ccc3[nH]c(=O)[nH]c3c2)cc(Br)c1OCc1ccccc1F`, the inhibition was 61% (active).
Turning to `Cc1ccc(C(=O)CN2C(=O)c3ccccc3S2(=O)=O)cc1`, the inhibition was 85.1% (active).
The value for `O=C(CCl)N(Cc1cc(=O)[nH]c2ccccc12)c1ccccc1` was 99.9% (active); that for `CCn1c(/C=C/c2cc(Br)ccc2O)nc2ccccc2c1=O` was -6.3%.
For `COC(=O)c1cccc(NS(=O)(=O)c2cccs2)c1C`, the inhibition was 7.7%.
The value for `CC(C)(C)C1C/C(=C/c2ccccn2)C(=O)/C(=C/c2ccccn2)C1` (configuration not stated) was 103% (active); that for `COc1cc(C(=O)Nc2sc3c(c2C(=O)O)CCC(C)C3)cc(OC)c1OC` (configuration not stated) was 40%; that for `Cc1c(C(=O)N/N=C/c2ccoc2)cccc1[N+](=O)[O-]` was -12.6%.
On to `COc1ccc(NC(=O)/C(Cl)=C(/Cl)S(=O)(=O)Cc2ccccc2)cn1`, for which the inhibition is 92.3% (active).
The value for `CN(C)S(=O)(=O)N1CCC(Oc2cccc(C(=O)NC3CCCCCC3)c2)CC1` was 54% (active).
Consider `CCCCCc1cc(O)c2c(C)cc(=O)oc2c1`, for which the inhibition is 71.7% (active).
For the molecule `O=C(Nc1ccccc1C(=O)Nc1nnc(C(F)(F)F)s1)c1ccccc1`, the inhibition is 51% (active).
With `COc1cccc(-c2coc3c(C)c4oc(=O)c(CCC(=O)O)c(C)c4cc23)c1`, the inhibition was 69.3% (active).
In the case of `COc1cc(Nc2nc3ccccc3nc2NS(=O)(=O)c2ccc([N+](=O)[O-])cc2)cc(OC)c1OC`, the inhibition is 84.6% (active).
As for `COc1cccc(/C=N/NC(=O)c2c(C)nc3ccc(Cl)cn23)c1O`, the inhibition is 46.8%.
Consider `CC(=O)c1c(C)[nH]c(C(=O)OCC(=O)Nc2sc3c(c2C#N)CCCC3)c1C`, for which the inhibition is 58.6% (active).
As for `CCOC(=O)c1sc(N2C(=O)C(O)=C(C(=O)c3ccco3)C2c2ccco2)nc1C` (configuration not stated), the inhibition is 76.1% (active).
The value for `O=C(CN1CCN(c2cccc(Cl)c2)CC1)Nc1ccc(S(=O)(=O)N2CCOCC2)cc1` was 23.3%; that for `O=C(CSc1n[nH]c(-c2ccccn2)n1)Nc1ccc(Cl)cc1` was 80.1% (active); that for `O=C(Nc1ccc(Cl)c(Cl)c1)Nc1ccc(Br)cc1F` was 106% (active).
The value for `COc1ccc(CCNc2cc(N3CCN(C(=O)c4ccccc4F)CC3)ccc2[N+](=O)[O-])cc1OC` was 85.7% (active); that for `Cc1c(NS(=O)(=O)c2ccc3c(c2)OCCO3)cccc1-c1nc2cccnc2s1` was 48.1%; that for `COC(=O)c1scc(C#N)c1N/N=C(\C#N)S(=O)(=O)c1ccc(Cl)cc1` was -8.6%.
Then `CCCCCCCCCn1c2c(c(=N)c3c1CCC3)CCC2`, with 74.8% (active); and `COc1cccc(NC(=O)c2oc3ccc(S(=O)(=O)N4CCOCC4)cc3c2C)c1`, with -31.8%.
As for `N=C1S/C(=C\c2ccc(-c3cccc(Cl)c3)o2)C(=O)N1c1nccs1`, the inhibition is 108% (active).
With `O=C1c2ccccc2S(=O)(=O)N1Cc1nc2ccccc2s1`, the inhibition was 53.2% (active).
As for `N/C(=N\OC(=O)c1cccc2ccccc12)c1ccc(Br)cc1`, the inhibition was -0.8%.
Take `COc1ccc(CN(C)C(=O)c2cc(-c3ccc(C)cc3C)nc3ccccc23)c(OC)c1OC`: the inhibition is -3.9%.
With `CC1=C(C(=O)NC2CCCc3c2cnn3-c2ccc(F)cc2F)OCCO1` (configuration not stated), the inhibition was 40.2%.
The value for `COc1ccc(-n2c(Cc3cccn3C)nnc2SCC(=O)Nc2cccc(F)c2)cc1` was 59.1% (active); that for `COc1ccccc1NS(=O)(=O)c1cccc(NC(=O)c2sc3ccccc3c2Cl)c1` was 39.2%.
With `O=C(c1cc(COc2cccc3cnccc23)on1)N1CCC(c2ccccc2Cl)C1` (configuration not stated), the inhibition is 72.7% (active).
The value for `Cc1ccc(-c2csc(NC(=O)C3=NN(c4ccccc4)C(=O)CC3)n2)cc1` was 38.6%; that for `Cc1ccc(-c2nn(CCC(=O)O)cc2/C=C\C(=O)c2ccc(Br)cc2)cc1` was 94.7% (active).
Then `O=C(O)c1cccc(N/N=C/c2cccs2)c1`, with -23%; and `O=C(CCCn1c(=S)[nH]c2cc3c(cc2c1=O)OCO3)N1CCN(c2ccc(Cl)cc2)CC1`, with 35.9%; and `Cc1cc(-c2ccc(C)c(S(=O)(=O)N3CCN(c4ccc(F)cc4)CC3)c2)on1`, with 41%.
On to `COC(=O)C1CCN(C(=O)C2CCN(C(=O)[C@@H](NS(=O)(=O)c3ccc(C)cc3)C(C)C)CC2)CC1`, for which the inhibition was 15.9%.
For the molecule `COc1ccc(C)cc1S(=O)(=O)N1CCN(C(=O)c2ncoc2-c2ccc(F)cc2)CC1`, the inhibition was 14.4%.
Then `CS(=O)(=O)c1ccc(S(=O)CC(=O)OCc2ccccc2)c([N+](=O)[O-])c1` (configuration not stated), with 50.2% (active).
As for `CCCCCCCn1ccc(=N)cc1`, the inhibition is 20.9%.
`Cc1ccc(Oc2c(C(N)=O)cc([N+](=O)[O-])cc2[N+](=O)[O-])cc1`: the inhibition is -11.8%.
For `Cc1nc(CN(C)C(=O)c2cc(COc3ccc4ncccc4c3)on2)cs1`, the inhibition is 27.2%.
In the case of `COCC1CCN(C(=O)c2cc(COc3cccc4cnccc34)on2)CC1`, the inhibition is 52.7% (active).
On to `O=C(OCn1ncc(Br)c(Br)c1=O)c1ccccc1Cl`, for which the inhibition is 79.3% (active).
For `N#C/C(=C\C=C\c1ccccc1[N+](=O)[O-])C(=O)NC1CCCCC1`, the inhibition is 61.6% (active).
For the molecule `Cc1nc(Sc2ccc(Br)cc2)c(C#N)c(C)c1[N+](=O)[O-]`, the inhibition is -8.7%.
Take `O=C(N/N=C/c1ccc([N+](=O)[O-])s1)c1ccncc1`: the inhibition is 45.8%.
Consider `O=C(Nc1ccccn1)C1CCN(c2ncnc3c2nc2n3CCCCC2)CC1`, for which the inhibition was 66.3% (active).
In the case of `CN(c1ccccc1)S(=O)(=O)c1cccc(NC(=O)c2cc(=O)c3ccccc3o2)c1`, the inhibition was 63.9% (active).
For the molecule `O=C(/C=C\c1ccco1)Nc1nc(-c2ccc3ccccc3c2)cs1`, the inhibition was 36.9%.
The value for `C=C(C)C(=O)O[C@H]1C/C(C)=C\C(=O)/C=C(\C)[C@H](O)[C@@H]2OC(=O)C(=C)[C@@H]21` was 102% (active); that for `COc1ccc(OC)c(NC(=O)CSc2ncnc3c2cnn3-c2ccccc2Cl)c1` was 36.9%; that for `Cc1ccc(C(=O)Nc2ccccc2-c2ccccc2)cc1[N+](=O)[O-]` was 75.4% (active).
With `O=C(Nc1cccc(NC(=O)c2sc3ccccc3c2Cl)c1)c1ccco1`, the inhibition is -117%.
Take `COc1ccc2cc3cc(C(=O)NCCc4ccc(OC)c(OC)c4)oc3nc2c1`: the inhibition is -4.4%.
For the molecule `COc1cccc(C(=O)/C=C/Nc2ccc(S(=O)(=O)Nc3cccc(C(C)=O)c3)cc2)c1`, the inhibition is 46.2%.
For the molecule `Cc1cccc(Nc2nc(N)nc(CCl)n2)c1`, the inhibition is 25.3%.
Consider `O=C(CCl)N(c1ccccc1)c1ccccc1`, for which the inhibition is 63.7% (active).
Then `O=C(NCCc1ccccc1)c1ccc2c(c1)OCCO2`, with 48.5%.
`Cc1ccc(-n2nc3c(=O)n(CC(=O)NC(C)CCc4ccccc4)nc(C)c3c2C)cc1` (configuration not stated): the inhibition was 50% (active).
For `Cc1ccc(NC(=O)Nc2nnc(-c3ccncc3)s2)cc1C`, the inhibition is 43.3%.
`C/C(=N\NC(=O)c1ccc(F)cc1)c1ccccn1`: the inhibition was 106% (active).
Take `COC(=O)c1sc(NC(=O)c2cc(-c3ccccc3)nc3ccccc23)c(C#N)c1C`: the inhibition is 75.2% (active).
As for `CCN1/C(=C/c2sc(-c3ccccc3C)c[n+]2C)Sc2ccccc21`, the inhibition was 95.5% (active).
In the case of `COCCn1c(C)cc(C(=O)CSc2ncnc3sc4c(c23)CCC4)c1C`, the inhibition is 14.2%.
With `Cc1cccc2cc3c(N)c(C(=O)Nc4ccc(N5CCOCC5)cc4)sc3nc12`, the inhibition was 36.4%.
Then `COc1ccc(-c2n(Cc3ccccc3)c3ccccc3[n+]2Cc2ccccc2)cc1`, with 53.1% (active).
With `COc1ccccc1OCC(=O)OC/C(O)=C(\C#N)c1nc2ccccc2[nH]1`, the inhibition is 98.2% (active).
Consider `CC(=O)c1ccc(NC(=O)C2CCCN(c3ncnc4c3nc3n4CCCCC3)C2)cc1` (configuration not stated), for which the inhibition is 22.3%.
`CCN(C(=O)c1cnc(N2CCN(c3ncccn3)CC2)c2ccccc12)c1cccc(Cl)c1`: the inhibition was 46.7%.
With `Cc1cc(C)cc(OCC(=O)Nc2nc3ccc([N+](=O)[O-])cc3s2)c1`, the inhibition was 13.3%.
`Cc1nc([N+](=O)[O-])c(Br)n1CC(=O)c1ccc2ccccc2c1`: the inhibition was 25.6%.
On to `COc1ccccc1N1CCN(c2nc(C)nc3c2oc2ccccc23)CC1`, for which the inhibition was 68.6% (active).
Turning to `CCOc1cc(/C=C2\C(=N)N3N=C(S(C)(=O)=O)SC3=NC2=O)ccc1OCCOc1cccc(OC)c1`, the inhibition is -31.3%.
The value for `O=[N+]([O-])c1cc(Cl)cc(/C=N/NC(=S)Nc2cc(S(=O)(=O)N3CCOCC3)ccc2Cl)c1O` was 49.1%.
Turning to `Cn1cccc1Cc1nnc(SCC(=O)Nc2ccc(Cl)cc2)n1-c1ccc(F)cc1`, the inhibition was 42%.
As to `COc1cc(/C=C2\SC(=S)N(CCC(=O)Nc3ccccc3)C2=O)cc(OC)c1OC`, the inhibition is 6.8%.
Then `CN(C)S(=O)(=O)c1cccc(NC(=S)Nc2cccc3cnccc23)c1`, with 62.5% (active); and `CCCCn1c(SCC(=O)N2CCN(c3ccccc3)CC2)nc2ccsc2c1=O`, with 28.9%; and `Cc1c(C#N)c(NC(=O)CCl)n(Cc2cccs2)c1C`, with 101% (active).
With `Cc1ccc(N(Cc2cc(=O)[nH]c3ccccc23)C(=O)CCl)cc1`, the inhibition was 106% (active).
`Cc1c([N+](=O)[O-])c2ccc(O)cc2n1-c1ccccc1`: the inhibition was 60.9% (active).
Regarding `Cc1ccc(-n2[nH]c3c4c(ccc3c2=O)C(=O)c2ccccc2C4=O)cc1`, the inhibition is 99.4% (active).
Take `Nc1ncc(Br)cc1S(=O)(=O)Nc1cc(C(F)(F)F)cc(C(F)(F)F)c1`: the inhibition was 78% (active).
The value for `CCC(=O)N1CCN(c2ccc(NC(=O)c3cc4ccccc4o3)cc2Cl)CC1` was 101% (active); that for `COC(=O)c1ccc(NC(=O)c2nc(S(=O)(=O)Cc3cccc(C)c3)ncc2Cl)cc1` was 47.3%.
Then `CCOC(=O)C(=CNc1ccc2c(c1)c1ccccc1n2CC)C(=O)OCC`, with 17.5%.
